Laboratory results reported in PubChem BioAssay (EPA / NIEHS).
Where “and” joins values, the source holds several entries; their conditions need not be identical. Equal entries are not always repeated. Some structures have more than one record in an assay (separate samples or runs), and their calls can disagree. Calls of active or inactive are those of the source. Rule for the calls: active = hit-call score of the fitted dose curve at least 0.9, where 1 is the maximum; inactive = score below 0.9.

What was measured:
Conditions in all cases: mRNA level, 48 h; actives raise or lower the signal
[1] = read-out: Broad substrate specificity ATP-binding cassette transporter ABCG2 (Homo sapiens) (UniProt Q9UNQ0); assay: LTEA_HepaRG_ABCG2: Life Technologies and Expression Analysis (LTEA) Assay for ABC Transporter (ABCG2) using HepaRG (AID 2283465)
Method in brief: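 Read-out is ABCG2 mRNA induction or loss quantified by qRT-PCR after 48 h chemical treatment of human HepaRG cells, normalized to three housekeeping genes. Concentrations reached 100 uM top in half-log steps; fitting was bidirectional against 0.5% DMSO.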

[2] = read-out: ATP-citrate lyase (ACLY), ACLY (gene 47); assay: LTEA_HepaRG_ACLY: Life Technologies and Expression Analysis (LTEA) Assay for ATP-citrate lyase (ACLY) using HepaRG (AID 2283466)
Method in brief: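 HepaRG, 48 h exposure, 8-pt half-log dilutions (top 100 uM), 0.5% DMSO. Readout: ACLY mRNA, TaqMan qRT-PCR, housekeeping-normalized (ACTB/GAPDH/POLR2A). Bidirectional curve fit vs DMSO.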

[3] = read-out: Peroxisomal acyl-coenzyme A oxidase 1 (ACOX1) gene, ACOX1 (gene 51); assay: LTEA_HepaRG_ACOX1: Life Technologies and Expression Analysis (LTEA) Assay for Peroxisomal acyl-coenzyme A oxidase 1 (ACOX1) gene using HepaRG (AID 2283467)
Method in brief: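 Measured by qRT-PCR against three housekeeping genes: ACOX1 transcript change in human HepaRG cells after 48 h dosing. Concentrations ran up to 100 uM in half-log steps. Curves were fitted bidirectionally relative to 0.5% DMSO.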

[4] = read-out: Alkaline Phosphatase, Placental (ALPP) gene, ALPP (gene 250); assay: LTEA_HepaRG_ALPP: Life Technologies and Expression Analysis (LTEA) Assay for Alkaline Phosphatase, Placental (ALPP) gene using HepaRG (AID 2283468)
Method in brief: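 HepaRG cells plated 48 h, then exposed in duplicate for 48 h in serum-free induction medium to 8-point half-log series from 100 uM in 0.5% DMSO. ALPP mRNA by TaqMan qRT-PCR, normalized to ACTB/GAPDH/POLR2A; bidirectional fit versus DMSO.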

[5] = read-out: Bcl-2 (BAD) gene, BAD (gene 572); assay: LTEA_HepaRG_BAD: Life Technologies and Expression Analysis (LTEA) Assay for Bcl-2 (BAD) gene using HepaRG (AID 2283469)
Method in brief: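 BAD transcript change, measured by qRT-PCR against three housekeeping genes and fitted in both directions relative to 0.5% DMSO, after 48 h chemical treatment of human HepaRG liver cells at concentrations up to 100 uM.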

[6] = read-out: Bcl-2 (BAX) gene, BAX (gene 581); assay: LTEA_HepaRG_BAX: Life Technologies and Expression Analysis (LTEA) Assay for Bcl-2 (BAX) gene using HepaRG (AID 2283470)
Method in brief: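 HepaRG (human liver), 48 h exposure, duplicate wells. 8-pt curve, half-log from 100 uM, 0.5% DMSO. BAX transcript by TaqMan qRT-PCR; ACTB/GAPDH/POLR2A normalization; gain or loss vs DMSO baseline.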

[7] = read-out: adenosine kinase (ADK) gene, ADK (gene 132); assay: LTEA_HepaRG_ADK: Life Technologies and Expression Analysis (LTEA) Assay for adenosine kinase (ADK) gene using HepaRG (AID 2283471)
Method in brief: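 Differentiated HepaRG cells dosed 48 h in serum-free induction medium, 0.5% DMSO vehicle, eight half-log concentrations from 100 uM, in duplicate. ADK mRNA by TaqMan qRT-PCR normalised to ACTB, GAPDH, POLR2A; bidirectional fit versus DMSO.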

[8] = read-out: Alpha-fetoprotein (AFP) gene, AFP (gene 174); assay: LTEA_HepaRG_AFP: Life Technologies and Expression Analysis (LTEA) Assay for Alpha-fetoprotein (AFP) gene using HepaRG (AID 2283472)
Method in brief: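 HepaRG, single lot; 48 h post-plating -> serum-free induction medium; cpd 8-pt, 100 uM top, half-log, 0.5% DMSO, duplicate, 48 h. RNA -> qRT-PCR AFP, norm ACTB/GAPDH/POLR2A. Bidirectional fit vs DMSO.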

BCL2L11 (gene 10018) = assay: LTEA_HepaRG_BCL2L11: Life Technologies and Expression Analysis (LTEA) Assay for Bcl-2 (BCL2L11) gene using HepaRG (AID 2283473)
Method in brief: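 Differentiated human HepaRG cells were exposed 48 h in serum-free induction medium to eight half-log concentrations up to 100 uM in 0.5% DMSO, in duplicate. BCL2L11 mRNA was quantified by TaqMan qRT-PCR, normalized to ACTB, GAPDH and POLR2A; induction or repression fitted versus DMSO.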

[9] = read-out: Apolipoprotein A-V (APOA5) gene, APOA5 (gene 116519); assay: LTEA_HepaRG_APOA5: Life Technologies and Expression Analysis (LTEA) Assay for Apolipoprotein A-V (APOA5) gene using HepaRG (AID 2283474)
Method in brief: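 Differentiated HepaRG cells in serum-free induction medium, exposed 48 h in duplicate to eight half-log concentrations topping at 100 uM (0.5% DMSO). APOA5 mRNA by Fluidigm TaqMan qRT-PCR, normalized to ACTB, GAPDH and POLR2A; bidirectional fit versus DMSO.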

Measured: AC50

Chain of Broad substrate specificity ATP-binding cassette transporter ABCG2 (Homo sapiens) (Q9UNQ0 whole entry, looked up): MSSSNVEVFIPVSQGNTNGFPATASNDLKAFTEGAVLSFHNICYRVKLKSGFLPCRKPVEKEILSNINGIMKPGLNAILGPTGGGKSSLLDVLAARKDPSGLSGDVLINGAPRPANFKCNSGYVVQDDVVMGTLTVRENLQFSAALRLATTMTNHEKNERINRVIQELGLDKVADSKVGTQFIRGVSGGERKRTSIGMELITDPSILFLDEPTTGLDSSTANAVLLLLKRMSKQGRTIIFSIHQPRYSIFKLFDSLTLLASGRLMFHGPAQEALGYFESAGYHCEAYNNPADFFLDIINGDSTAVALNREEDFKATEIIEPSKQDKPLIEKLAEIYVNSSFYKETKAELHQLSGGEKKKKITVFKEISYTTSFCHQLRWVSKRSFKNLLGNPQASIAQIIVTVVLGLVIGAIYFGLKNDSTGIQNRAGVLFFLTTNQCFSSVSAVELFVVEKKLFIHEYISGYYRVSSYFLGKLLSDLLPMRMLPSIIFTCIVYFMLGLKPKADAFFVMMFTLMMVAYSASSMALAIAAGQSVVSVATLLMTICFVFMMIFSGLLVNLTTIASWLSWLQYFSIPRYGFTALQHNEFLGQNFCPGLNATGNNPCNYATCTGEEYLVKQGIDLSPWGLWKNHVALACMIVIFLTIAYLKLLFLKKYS

COCCO
inactive: all assays above

CCN(Cc1c(F)cccc1Cl)c1c([N+](=O)[O-])cc(C(F)(F)F)cc1[N+](=O)[O-]
active: [1] 20.3 µM | [8] 50 µM | [9] 26.7 µM
not listed: [2]
inactive: all other assays above

S=C(S)NCCNC(=S)S.[Mn+2].[S-]C([S-])=NCCN=C([S-])[S-].[Zn+2]
inactive: [4] | [5] | BCL2L11 (gene 10018)
active: [1] 200 nM and 267 nM and 401 nM | [2] 200 nM and 397 nM and 391 nM | [3] 799 nM and 1.07 µM and 953 nM | [4] 25 µM | [7] 255 nM and 1.08 µM and 270 nM | [8] 1.28 µM and 1.55 µM | BCL2L11 (gene 10018) 3.84 µM | [9] 1.22 µM and 1.49 µM and 1.99 µM

OB(O)O
not listed: [6]
inactive: all other assays above

CCCCC(CC)CN1C(=O)C2C3C=CC(C3)C2C1=O (stereo unspecified)
inactive: [3] | [5] | [7] | BCL2L11 (gene 10018)
active: [1] 13.2 µM | [2] 73 µM | [4] 65.4 µM | [8] 50 µM | [9] 79.3 µM

CCCOC(=O)c1ccc(C(=O)OCCC)nc1
inactive: all assays above

CCC(C)OC(=O)N1CCCCC1CCO (stereo unspecified)
not listed: [6]
inactive: all other assays above

CCOC(=O)c1ccc(O)cc1
not listed: [2]
inactive: all other assays above

O=C(Nc1ccc([N+](=O)[O-])cc1Cl)c1cc(Cl)ccc1O
active: [1] 17 µM | [3] 3.17 µM | [4] 15.9 µM | [5] 3.89 µM | [6] 6.15 µM | [7] 3.07 µM | [8] 20.4 µM | [9] 4.26 µM

CC(C)(c1ccc(O)cc1)c1ccc(O)cc1
inactive: [1] | [2] | [3] | [4] | [5] | [7] | [8] | BCL2L11 (gene 10018) | [9]
active: [3] 0.199 µM

CCNc1nc(N)nc(Cl)n1
not listed: [6]
inactive: all other assays above

CCCCOC(=O)[C@@H](C)Oc1ccc(Oc2ccc(C(F)(F)F)cn2)cc1
not listed: [6]
inactive: all other assays above

CCCN(CCC)c1c([N+](=O)[O-])cc(C(F)(F)F)c(N)c1[N+](=O)[O-]
active: [8] 34.4 µM | [9] 50 µM
inactive: all other assays above

C#C[C@]1(O)CC[C@H]2[C@@H]3CCC4=CC(=O)CC[C@@H]4[C@H]3CC[C@@]21CC
not listed: [2]
inactive: all other assays above

CC(=O)S[C@@H]1CC2=CC(=O)CC[C@]2(C)[C@H]2CC[C@@]3(C)[C@@H](CC[C@@]34CCC(=O)O4)[C@H]12
active: [3] 50 µM | [7] 50 µM | [8] 43.4 µM | [9] 61.8 µM
not listed: [2]
inactive: all other assays above

C=CCOC(Cn1ccnc1)c1ccc(Cl)cc1Cl (stereo unspecified)
active: [1] 2.47 µM | [3] 45 µM | [4] 50 µM | [8] 25.9 µM | BCL2L11 (gene 10018) 88.6 µM
inactive: [5] | [7]

CCCOC(=O)NCCCN(C)C
not listed: [2]
inactive: all other assays above

CCN(CC)C(=O)c1cccc(C)c1
not listed: [6]
inactive: all other assays above

CCOC(=O)C(C)Oc1ccc(Oc2cnc3cc(Cl)ccc3n2)cc1 (stereo unspecified)
not listed: [2]
inactive: all other assays above

CCCN(CCC)C(=O)SCC
not listed: [6]
inactive: all other assays above

O=C(O)c1ccccc1
not listed: [2]
inactive: all other assays above

CCOC(=O)COc1cc(-n2ncc(C(F)(F)F)c(C)c2=O)c(F)cc1Cl
not listed: [2]
inactive: all other assays above

CCOC(=O)NCCOc1ccc(Oc2ccccc2)cc1
inactive: [3] | [5] | [7] | BCL2L11 (gene 10018)
active: [1] 78 µM | [4] 50 µM | [8] 83.5 µM | [9] 85.8 µM

C#CCOC(=O)[C@@H](C)Oc1ccc(Oc2ncc(Cl)cc2F)cc1
not listed: [2]
inactive: all other assays above

COC(=O)c1ccccc1C(=O)O
not listed: [2] | [6]
inactive: all other assays above
